Screening results as filed in PubChem.
NALP1 yeast inh: NALP1 inhibition; S. cerevisiae NALP1/ASC/caspase-1 growth, X-gal OD620, 72 h; inhibition, % at 10 µM; 280,000 compounds, 0.61% hits; AID 2071; in the data active = inhibition mostly above about 24%, no sharp cut-off; inactive = mostly below about 32%
SKKanGAS inh: inhibitors of SKKanGAS S. pyogenes growth in kanamycin (SK-promoter or general growth effect); BacTiter-Glo, 6 h; 300,000 compounds, 1.3% hits; inhibition, % at 7.5 µM;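 active = mean replicate score, as percent of positive control median, at least 50; inconclusive = mean below 50 but one replicate at or above 50; inactive = mean and every replicate below 50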;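 also: strain carries kanamycin resistance gene driven by streptokinase promoter and grows in 40 µg/ml kanamycin; loss of luminescence reflects streptokinase promoter inhibition or plain growth inhibition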
NALP3 yeast inh: blocks the NALP3 inflammasome reconstituted in yeast; Yeast reconstituted NLRP3/ASC/caspase-1, beta-gal luminescence, 24 h; inhibition, % at 10 µM; 330,000 compounds, 0.39% hits; AID 2825;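 active = inhibition of 50% or more; inactive = inhibition below 50%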
TIM10 inh: TIM10 yeast growth inhibition; 330,000 compounds, 1.4% hits; S. cerevisiae TIM10 strain growth, BacTiter-Glo luminescence, 24 h; AID 463195; inhibition, % at 10 µM;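 active = inhibition of 40% or more at the single tested concentration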;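 also: wild-type TIM10 isogenic control strain grown at permissive 25 °C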
tim10-1 inh: growth inhibitors of tim10-1 mutant yeast. 330,000 compounds, 2.2% hits. S. cerevisiae tim10-1 ts strain growth, BacTiter-Glo, 24 h. AID 463190. inhibition, % at 20 µM;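 active = inhibition of at least 40%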;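 also: mutant grown at 25 °C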
tim23-1 inh: inhibits growth of tim23-1 mutant yeast; AID 463212; inhibition, % at 20 µM; 330,000 compounds, 1.3% hits; S. cerevisiae tim23-1 growth, BacTiter-Glo luminescence, 24 h;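 active = growth inhibition of the mutant yeast at or above 50%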;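 also: temperature-sensitive mutant grown at 25 °C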
NALP3 yeast conf: NALP3 inhibition confirmation in yeast | inhibition, % at 10 µM | 1,300 compounds, 81% hits | AID 435006 | shares compounds with NALP3 yeast inh | yeast expressing human NALP3, luminescence; in the data active = inhibition above about 48%
Casp1-ASC yeast: caspase-1-ASC yeast counter-screen hit | shares compounds with NALP3 yeast inh | 1,000 compounds, 66% hits | AID 488784 | yeast expressing Caspase-1-ASC, luminescence counter screen | inhibition, % at 10 µM
NALP3 retest: confirmation retest of NALP3 inhibitors in yeast. shares compounds with NALP3 yeast inh. yeast expressing human NALP3, luminescence read-out. inhibition, % at 10 µM. 1,000 compounds, 53% hits
Hits are given with their value; – = inactive; ? = inconclusive; · = not tested or not shown. Sampled rows, rich in hits. Any-hit rate of the full collection: about 4.9%. Rule as the data show it, unless noted: active = inhibition above about 50%; inactive = the rest.

SMILES | NALP1 yeast inh | SKKanGAS inh | NALP3 yeast inh | TIM10 inh | tim10-1 inh | tim23-1 inh | NALP3 yeast conf | Casp1-ASC yeast | NALP3 retest
Cn1c(CNc2ccc(Cl)cc2)nc2ccccc21 | – | – | – | – | – | – | · | · | ·
NC(=O)C1(N2CCCCC2)CCN(C(=S)Nc2cc(F)cc(F)c2)CC1 | – | – | – | – | – | – | · | · | ·
O=C(Nc1ncnc2sc3c(c12)CCCCC3)c1ccccc1 | – | – | – | – | – | – | · | · | ·
COc1ccc(CCN2CC(C(=O)NCCc3ccccc3C(F)(F)F)CCC2=O)cc1 (stereo unspecified) | – | – | – | – | – | – | · | · | ·
O=c1cc(-c2ccccc2Cl)oc2ccc([N+](=O)[O-])c(O)c12 | – | 87 | 57 | – | – | – | 72 | – | 57
COc1c(O)cc(O)c2c(=O)cc(-c3ccccc3)oc12 | · | · | – | – | – | – | · | · | ·
Cc1cccc(NC(=O)C2C3CCCCC32)c1 (stereo unspecified) | – | – | – | – | – | – | · | · | ·
O=C(CN1CCOCC1)Nc1ccc([N+](=O)[O-])cc1Br | – | – | – | – | – | – | · | · | ·
Cc1cc(C(=O)NNC(=O)COc2ccccc2Cl)n[nH]1 | – | – | – | – | – | – | · | · | ·
NS(=O)(=O)c1ccc(CCNS(=O)(=O)c2ccc3c(c2)NC(=O)CO3)cc1 | – | – | – | – | – | – | · | · | ·
Cc1[nH]nc(Nc2ccc(Br)cc2)c1[N+](=O)[O-] | – | – | 52 | – | – | – | – | · | ·
Cc1nn(-c2c(Cl)cc(Cl)cc2Cl)c(=O)c2ccccc12 | – | – | 63 | – | – | – | 73 | 59 | 53
Clc1ccc(-c2cc(C3CCNCC3)[nH]n2)cc1 | – | – | – | – | – | – | · | · | ·
O=C(c1cnn(C(=O)c2ccc(O)cc2)c1)c1ccccc1O | – | – | – | – | – | – | · | · | ·
Cc1ccc(C(=O)N2CCN(S(=O)(=O)c3ccc(C(C)C)cc3)CC2)s1 | · | – | – | – | – | – | · | · | ·
Cc1cc(N(C)C)ccc1N=Nc1ccc(N)cc1 | · | – | 51 | – | – | – | – | – | –
CCOC(=O)C1(Cc2ccccc2)CCCN(C(=O)c2cnn(CC)c2)C1 (stereo unspecified) | – | – | – | – | – | – | · | · | ·
COc1cc(=O)[nH]c(SCC(=O)Nc2nc3c(s2)CCCC3)n1 | – | – | – | – | – | – | · | · | ·
Cc1ccc(S(=O)(=O)c2nc(S(C)(=O)=O)sc2N2CCC(O)CC2)cc1 | – | – | – | – | – | – | · | · | ·
O=C(Nc1ncccc1O)c1ccc(Cl)c(S(=O)(=O)N2CCCCC2)c1 | · | – | – | – | – | – | · | · | ·
Cc1cccc(N=Nc2c(C)nn(-c3ccccc3)c2N)c1C | – | 57 | – | – | – | – | · | · | ·
O=C(NCCCn1ccnc1)c1cccc(Br)c1 | – | – | – | – | – | – | · | · | ·
COc1ccc(C(=O)NC(=S)NNC(=O)c2ccc(C)cc2)cc1 | · | 83 | 54 | – | – | – | 66 | 55 | 60
COc1ccc2occ(C(=O)c3ccc(N)cc3)c2c1 | – | – | 57 | – | – | – | 69 | – | –
N#Cc1ccc(-c2csc(NNC(=O)c3ccccc3)n2)cc1 | – | – | – | – | – | – | · | · | ·
SMILES | NALP1 yeast inh | SKKanGAS inh | NALP3 yeast inh | TIM10 inh | tim10-1 inh | tim23-1 inh | NALP3 yeast conf | Casp1-ASC yeast | NALP3 retest
O=C(Nc1cnc2ccccc2c1)c1ccco1 | – | – | 52 | – | – | – | – | – | –
COc1ccc(C(=O)c2cc([N+](=O)[O-])ccc2N2CCCC2)cc1 | – | – | 56 | – | – | – | – | · | ·
O=C(NCCc1ccc(F)cc1)c1ccc(S(=O)(=O)N2CCCC2)cc1 | · | · | – | – | – | – | · | · | ·
COc1ccc(C(=O)O)cc1S(=O)(=O)NCCN(C)C | – | – | – | – | – | – | · | · | ·
CC1=CC(C)(C)N(C(=O)CN2C(=O)CCC2=O)c2ccccc21 | – | – | – | – | – | – | · | · | ·
O=C(/C=C/c1cccc(C(F)(F)F)c1)NNC(=O)c1ccncc1 | · | · | – | – | – | – | · | · | ·
CC1CCCC(NC(=O)COC(=O)Cc2ccc(Br)cc2)C1C (stereo unspecified) | 17.7 | – | – | – | – | – | · | · | ·
C[C@]12CCC3C(CC[C@H]4CC(O)CC[C@]34C)C1CC/C2=N/O (stereo partly specified) | – | – | 51 | – | – | – | 73 | 71 | 55
CCn1c(C)csc1=NC(=O)c1ccccc1 | – | – | 53 | – | – | – | 61 | – | –
O=C(Nc1ccc(N2CCOCC2)c(Cl)c1)c1ccc([N+](=O)[O-])o1 | – | – | · | · | · | · | · | · | ·
Cc1cc2ncn(S(=O)(=O)N3CCCCC3)c2cc1C | – | – | 69 | – | – | – | 61 | 74 | 68
NCCC(=O)N1c2ccccc2Sc2ccc(Cl)cc21 | – | – | 73 | – | – | – | 85 | 78 | 87
O=C(O)c1cccc(Nc2ccnc(Nc3cccc(C(=O)O)c3)n2)c1 | – | – | – | – | – | – | · | · | ·
CC[C@]12c3[nH]c4ccc(Cl)cc4c3CCN1C(=O)[C@@H](CC(=O)NCCC1=CCCCC1)C[C@@H]2C(=O)N1CCN(C(=O)C2CC2)CC1 | · | · | · | – | – | – | · | · | ·
FC(F)(F)c1cc(-c2ccco2)nc(NCc2cccnc2)n1 | – | – | 53 | – | – | – | 66 | 52 | –
Cc1cc(Cl)c(S(=O)(=O)NC2CCCCC2)cc1OCC(=O)Nc1nncs1 | – | – | 50 | – | – | – | 50 | – | –
Cc1ccc(S(=O)(=O)N(C(=O)c2ccncc2)c2ccc(OC(=O)c3ccncc3)c3ccccc23)cc1 | 48 | – | – | – | – | – | · | · | ·
CC(C)COc1ccc(CSCCNC(=S)Nc2ccccc2)cc1 | – | – | 53 | – | – | – | 80 | 58 | –
O=C(NC1CCCCC1)Oc1cccc2ccccc12 | – | – | – | – | – | – | · | · | ·
Cc1cc(C(C)(C)C)ccc1OCCCCN1CCCC1 | – | – | – | – | – | – | · | · | ·
FC(F)(F)c1cc(-c2ccccc2)nc(NCc2cccnc2)n1 | – | – | 54 | – | – | – | – | · | ·
FC(F)(F)c1cccc(-c2nc3nc(Cl)c(Cl)nc3[nH]2)c1 | – | ? | 61 | – | – | – | 97 | – | –
C[C@@H](N)C(=O)NC[C@H]1CC[C@H](C(=O)N[C@@H](Cc2ccccc2)C(=O)O)CC1 | – | – | 62 | – | – | – | 76 | 58 | 63
N#Cc1ccc(-c2csc(NNC(=O)c3ccc(Br)cc3)n2)cc1 | – | – | 51 | – | – | – | 51 | – | –
COc1ccc(-c2nc3ccccc3s2)cc1NC(C)=O | – | – | 51 | – | – | – | – | – | –
CCn1c(SC(C)C(=O)NC2CCCC2)nc2cc(S(N)(=O)=O)ccc21 (stereo unspecified) | · | · | – | – | – | – | · | · | ·
O=C(NC1=NCCS1)c1ccccc1OCc1ccccc1Cl | – | – | 96 | – | – | – | 99 | 98 | 98
